# Shown are actives, neighbours in structure and some others; about 18% of the full set was active somewhere.
# IL-1B inflam inh: qHTS for Inhibitors of Inflammasome Signaling: IL-1-beta AlphaLISA Primary Screen | THP-1 LPS/ATP IL-1B secretion, AlphaLISA, 16 h; stronger effect = lower value | activity change, % at 57.5 µM | 360,000 tested, 4.7% active | AID 743279, 2014; in the data active = activity change below about -50%; inconclusive = mostly about -30% to -49%
#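 THP-1 cells pretreated 1 hr with compounds (up to 57.5 uM final), then stimulated with LPS (250 ng/mL final) plus ATP (1.25 mM final); secreted IL-1B measured by AlphaLISA after 16 hr, decreased signal indicating inhibition.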
# Gal4-VP16 FLuc: VP16 counterscreen qHTS for inhibitors of ROR gamma transcriptional activity; 310,000 tested, 3.5% active; Drosophila S2 Gal4-VP16 UAS-luciferase, luminescence, 20 h; Potency, µM (doses to about 53.6 µM), most hits filed as inhibitors;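 also: Gal4-VP16 expression switched on by copper sulfate through the metallothionein promoter; nearly all actives have a fitted effect of over 50% in size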
# LDHA inh: qHTS assay for inhibitors of human lactate dehydrogenase; 480,000 tested, 0.15% active; purified LDHA, NADH/diaphorase-resazurin fluorescence; stronger effect = lower value; L-lactate dehydrogenase A chain (Homo sapiens), P00338; AID 1347041, 2019; activity change, % (values are at about 110 or 230 µM); in the data active = activity change below about -30%; inconclusive = mostly about -25% to -30%
#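 Enzyme activity of human lactate dehydrogenase 5 (2 nM; 0.06 mM NADH, 0.2 mM pyruvate, 5 min, RT) is measured via a resazurin/diaphorase fluorescence readout of residual NADH.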
# RORg inh: qHTS for inhibitors of ROR gamma transcriptional activity; 310,000 tested, 5.4% active; Drosophila S2 Gal4-RORgamma UAS-luciferase reporter, 20 h; AID 2551, 2010; Potency, µM (top dose mostly 53.6 µM), actives largely listed as inhibitors; also: nearly all actives have a fitted effect of over 60% in size
# Target sequence (P51450 whole entry, looked up, the tested form may be a part): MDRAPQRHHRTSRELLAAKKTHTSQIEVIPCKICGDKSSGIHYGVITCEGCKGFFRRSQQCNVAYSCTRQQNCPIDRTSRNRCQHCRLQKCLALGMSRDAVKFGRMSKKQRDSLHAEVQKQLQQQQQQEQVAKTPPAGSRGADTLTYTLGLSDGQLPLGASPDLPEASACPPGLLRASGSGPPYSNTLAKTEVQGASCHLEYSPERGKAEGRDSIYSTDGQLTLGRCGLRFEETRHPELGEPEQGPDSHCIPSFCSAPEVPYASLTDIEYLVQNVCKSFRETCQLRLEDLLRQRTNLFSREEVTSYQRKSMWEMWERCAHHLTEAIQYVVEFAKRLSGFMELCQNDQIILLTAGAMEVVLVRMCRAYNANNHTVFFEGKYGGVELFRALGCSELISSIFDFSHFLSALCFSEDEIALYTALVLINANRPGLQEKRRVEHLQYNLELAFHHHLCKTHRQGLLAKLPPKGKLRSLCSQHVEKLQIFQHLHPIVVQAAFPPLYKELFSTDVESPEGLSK
#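 Drosophila S2 cells stably expressing Gal4-DBD/mouse RORγ fusion under metallothionein promoter plus UAS-luciferase; compound 1 h, then 700 uM CuSO4 induction for 20 h at ambient temperature; inhibition read as reduced luminescence.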
# DT40 TDP1 CPT: qHTS for Inhibitors of human tyrosyl-DNA phosphodiesterase 1 (TDP1): qHTS in cells in presence of CPT; chicken DT40 Tdp1-/-;hTDP1 cells + 20 nM CPT, ATP luminescence, 48 h; Potency, µM (top dose mostly 46.2 µM), usual class: inhibitors; 420,000 tested, 12% active; also: nearly all actives have a fitted effect of over 55% in size
#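 Chicken DT40 Tdp1-/- cells stably complemented with human TDP1 were seeded at 400 cells/well in medium containing 20 nM camptothecin, exposed to pin-transferred compounds, and grown at 37 °C for at least 48 hr. Viability was read as ATP luminescence.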
# DT40 TDP1 no CPT: qHTS for Inhibitors of human tyrosyl-DNA phosphodiesterase 1 (TDP1): qHTS in cells in absence of CPT | DT40 Tdp1-/- hTDP1 cells, no CPT, ATP luminescence, 48 h | Potency, µM (top dose mostly 46.2 µM), usual class: inhibitors | 420,000 tested, 15% active; also: nearly all actives have a fitted effect of over 55% in size
#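 A cellular qHTS used chicken DT40 cells lacking endogenous Tdp1 but carrying stably transfected human TDP1. Compounds were applied without camptothecin, and cell growth kinetics were judged by ATP-dependent luminescence after ≥48 hr.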
# A number is an active result; - = inactive; ? = inconclusive; . = no result given; ! = not active in a repeat; [ ] = remark or other dose. Unless noted, calls follow the shape of the dose curve; as a rule, active = well fitted curve in the direction sought with a large enough effect; inconclusive = small, poorly fitted or top-dose-only effect, or another doubt; inactive = no such curve, though single readings can be large; an effect the other way counts as inactive or inconclusive.
SMILES,IL-1B inflam inh,Gal4-VP16 FLuc,LDHA inh,RORg inh,DT40 TDP1 CPT,DT40 TDP1 no CPT
COc1ccc(/C=C2\SC(=S)N(CCCC(=O)N3CCN(C)CC3)C2=O)cc1,-90.6,?,-,7.08µM,?,?
CCN(CC)c1ccc(NC(=O)CCCn2cnc3c2c(=O)n(C)c(=O)n3C)cc1,.,.,-,.,.,.
C=C(Cl)CN1CCC(C(=O)OCC)CC1,.,.,-,.,.,.
CC12CCC(C/C1=N\NC(=O)c1ccccc1)C2(C)C (stereo unspecified),.,.,-,.,.,.
c1ccc(CN2CCN(c3ncnc4c3cnn4-c3ccccc3)CC2)cc1,.,.,-,.,16µM,18µM
CCOC(=O)c1sc(NC(=O)c2ccncc2)c(C#N)c1C,-,?,-,?,6.51µM,5.17µM
CC1(C)SC(=S)N(NC(=O)Nc2cccc3ccccc23)C1N(O)C(=O)Nc1ccccc1 (stereo unspecified),-,?,-,-,?,16.4µM
Nc1n[nH]c(N)c1N=Nc1cccc(F)c1,-78,-,-,-,?,-
CN1CCN(CC(=O)Nc2cc(N(C)C)nc3ccccc23)CC1,-62,-,-,-,-,-
CCOc1ccc(-n2c(C)nc3cc(C(=O)NCc4ccc(C)cc4)ccc32)cc1,.,.,-,.,?,16.4µM
Cc1nc2ccccc2n1CC(O)COC1CCCCC1 (stereo unspecified),-,-,-,?,18µM,21µM
CCOC(=O)COc1cccc2c(=O)n(CC(=O)NCc3ccc(F)cc3)ccc12,-,-,-,-,0.581µM,0.517µM
CCOC(=O)c1sc(NC(=O)c2ccc(C)s2)cc1C,?,?,-,1.3µM,?,?
O=C(Nc1ccccc1)/C(=C/c1ccccc1)c1ccccc1,-,-,-,-,?,11.6µM
O=C(/C=C/c1ccc(Cl)c(Cl)c1)NC1CCC(O)CC1 (stereo unspecified),.,.,-,.,.,.
COc1ccc(NS(=O)(=O)c2ccc(S(=O)(=O)N3CCCC3)cc2)cc1,-,-,-,-,?,21µM
COc1ccccc1-c1c(-c2ccc(O)cc2O)n[nH]c1C(F)(F)F,-,-,-,?,5.8µM,2.3µM
Cc1ccc(C(C)NC(=O)Nc2ccc(Cl)cc2F)c(C)c1 (stereo unspecified),.,.,-,.,.,.
COc1ccc2nc(SCC(=O)Nc3ccccc3C(=O)Nc3ccc4c(c3)OCO4)[nH]c2c1,.,.,-,.,.,.
CC(OC(=O)c1cc(-c2ccncc2)nc2ccccc12)C(N)=O (stereo unspecified),.,.,-,.,.,.
O=C(/C=C/c1cccs1)N1CCC(Cc2ccccc2)CC1,.,.,-,.,.,.
COc1ccccc1/C=N/NC(=O)c1cccc(NC(=O)c2ccccc2Cl)c1,-,-,-,-,-,-
Cc1ccc(OCCNC(=O)c2cccc(Oc3ccc(C(F)(F)F)cc3[N+](=O)[O-])c2)cc1,-,-,-,-,?,16.4µM
CN1CCC(N(C)S(=O)(=O)c2ccc(NC(=O)COc3cccc(Cl)c3)cc2)CC1,-,.,-,.,?,?
O=C(Cn1c(=O)oc2cc(S(=O)(=O)N3CCOCC3)ccc21)c1ccc2c(c1)OCCO2,.,.,-,.,.,.
SMILES,IL-1B inflam inh,Gal4-VP16 FLuc,LDHA inh,RORg inh,DT40 TDP1 CPT,DT40 TDP1 no CPT
Cc1ccc(C(=O)N/N=C2\CC3CC=CC23)c(C)c1 (stereo unspecified),-,-,-,-,-,-
N#Cc1ccccc1COC(=O)c1ccc(C(=O)c2ccccc2)cc1,.,.,-,.,.,.
Cc1nc2cc(NC(=O)Nc3ccccc3Cl)ccc2n1C,?,11µM,-,5µM,-,?
CCCC(=O)Nc1nc(-c2c[nH]c3ccccc23)cs1,.,.,-,.,.,.
CC(=O)Nc1cccc(-c2csc(C(NC(C)=O)c3ccc(F)c(F)c3)n2)c1 (stereo unspecified),-,.,-,.,-,-
O=C(NCCc1cccc2cccnc12)NC1CCN(CC2CCCC2)CC1,.,.,-,.,.,.
COc1ccc(C[C@](C)(N)C(=O)O)cc1OC,-,.,-,.,-,2.31µM
CC1CCN(C(=O)Cc2n[nH]c(=O)c3ccccc23)CC1,.,.,-,.,.,.
Cc1ccc(C(=O)N(CC(=O)NC2CCCC2)c2cccc(F)c2)s1,-80,-,-,-,-,-
COc1ccccc1C(=O)Nc1c(-c2ccccc2)nc2ccccn12,-,-,-,-,23.1µM,?
C=C(NC(=O)C(=C)NC(=O)c1csc(C2=NC3c4csc(n4)C4NC(=O)c5csc(n5)C(C(C)(O)C(C)O)NC(=O)C5CSC(=N5)C(=CC)NC(=O)C(C(C)O)NC(=O)c5csc(n5)C3(CC2)NC(=O)C(C)NC(=O)C(=C)NC(=O)C(C)NC(=O)C(C(C)CC)NC2C=Cc3c(C(C)O)cc(nc3C2O)C(=O)OC4C)n1)C(N)=O (stereo unspecified),.,-,.,?,4.1µM,5.2µM
CCN(CC)S(=O)(=O)c1ccc(C)c(NC(=S)Nc2ccccc2C(C)(C)C)c1,.,.,-,.,.,.
CCCCNC(=S)NNC(=O)c1csc(C)c1C,-,14µM,-,?,?,?
CCn1c(SCC(=O)Nc2ccc3c(c2)OCCO3)nc2ccsc2c1=O,.,.,-,.,.,.
O=C(NCc1ccc(S(=O)(=O)N2CCOCC2)cc1)c1ccc(OC(F)(F)F)cc1,.,.,-,.,.,.
CCOC(=O)c1ccc(NC(=O)CCC(=O)N2CCSc3ccccc32)cc1,.,.,-,.,23.1µM,13µM
COc1ccccc1C(=O)c1cc2ccc(O)cc2oc1=O,-,-,-,20µM,-,-
CCN1CCN(c2ccc(S(=O)(=O)N3CCCCC3)cc2NC(=O)c2cccc(C(F)(F)F)c2)CC1,-72,.,-,.,?,18µM
Cn1cccc1C(=O)N1CCC2(CCCN(c3cccc(-c4ccccc4)c3)C2)CC1,.,-,.,-,?,13µM
COCCOC(=O)c1[nH]c2c(c1C)C(=O)CC(c1ccc(F)cc1)C2 (stereo unspecified),-,-,-,-,3.26µM,5.8µM
Cc1cc(NC(=O)c2ccccc2F)n(C(C)(C)C)n1,-,-,-,-,-,-
COc1cccc(-c2cc(=O)n3[nH]c(C(F)(F)F)nc3n2)c1,.,.,-,.,.,.
COP(=O)(OC)c1nc(-c2cccc([N+](=O)[O-])c2)oc1NCc1ccccc1,.,.,-,.,.,.
COc1ccccc1N(C)S(=O)(=O)c1ccc(C(=O)Nc2ncc(C)s2)cc1,-,.,-,.,?,?
c1ccc(-c2nc(NCC3CC3)nc3ccsc23)cc1,-,.,-,.,16.4µM,?
COc1ccc(NC(=O)COc2ccc(C(C)C)cc2)c2cccnc12,.,.,-,.,.,.
Cc1cccc(CNc2ncc(-c3cccc([N+](=O)[O-])c3)n2C)c1,-,-,-,-,?,16.4µM
COc1ccc2cc(CNC3CCCc4ccccc43)ccc2c1 (stereo unspecified),.,.,-,.,.,.
CC1=C(C(=O)OCc2ccc3c(c2)OCO3)C(c2ccc(O)c([N+](=O)[O-])c2)NC(=O)N1 (stereo unspecified),-,-,-,-,-,?
Cc1ccc(-c2nn(-c3ccccc3)cc2/C=N/n2c(-c3cccs3)n[nH]c2=S)cc1,.,-,-,?,-,-

# Screening results from PubChem BioAssay.
